# Measured values taken from PubChem BioAssay (EPA / NIEHS).
# Records with an inconclusive call do not appear. Calls of active or inactive are those of the source. How the source made its calls, unless noted: active means hit-call score of the fitted dose curve at least 0.9, where 1 is the maximum; inactive means score below 0.9.
# Biological target: Estrogen receptor (Homo sapiens) (UniProt P03372)
# Assay: CCTE_Deisenroth_AIME_384WELL_LUC_Inactive: CCTE's 384-well Estrogen Receptor Transactivation Assay without AIME metabolic competence (ERTA luciferase; metabolism negative), Deisenroth Lab (AID 2284038; active means hit-call score of the fitted dose curve at least 0.9, where 1 is the maximum;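 further: VM7Luc4E2 breast cells given medium preincubated 2 h with S9-free microspheres; hits raise estrogen receptor luciferase signal so potencies reflect agonists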)
# Method in brief: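 VM7Luc4E2 ER transactivation, luciferase bioluminescence after 24 h, using medium pre-incubated 2 h with S9-free alginate microspheres. Concentrations 0.002–200 uM; gain of signal fitted relative to 17beta-estradiol.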
# Chain of Estrogen receptor (Homo sapiens) (P03372 whole entry, looked up): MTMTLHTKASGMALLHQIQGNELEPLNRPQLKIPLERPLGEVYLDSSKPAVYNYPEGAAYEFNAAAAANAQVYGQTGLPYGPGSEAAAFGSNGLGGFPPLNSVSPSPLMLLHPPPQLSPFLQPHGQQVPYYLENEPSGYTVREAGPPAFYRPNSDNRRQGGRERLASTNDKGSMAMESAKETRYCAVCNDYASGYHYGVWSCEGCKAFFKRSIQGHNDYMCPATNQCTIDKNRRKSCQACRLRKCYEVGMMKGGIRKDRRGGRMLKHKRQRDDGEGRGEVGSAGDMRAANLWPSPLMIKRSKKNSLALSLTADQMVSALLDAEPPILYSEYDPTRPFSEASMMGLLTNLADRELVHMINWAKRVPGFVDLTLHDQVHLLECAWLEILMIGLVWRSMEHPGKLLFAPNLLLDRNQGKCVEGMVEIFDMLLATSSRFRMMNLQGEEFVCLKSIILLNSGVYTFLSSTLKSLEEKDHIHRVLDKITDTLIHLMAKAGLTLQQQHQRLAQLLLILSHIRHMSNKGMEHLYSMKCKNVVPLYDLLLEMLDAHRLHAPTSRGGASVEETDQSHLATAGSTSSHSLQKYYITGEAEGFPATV
SMILES,outcome,AC50
CCCC1CCC(=O)CC1,inactive,–
CC(=O)C1=C(C)[C@@H]2C[C@@]3(C1)[C@H](C)CC[C@H]3C2(C)C,–,0.000263 µM (active)
CCCO,inactive,–
CC(=O)Oc1c(C)c(C)c2c(c1C)CC[C@@](C)(CCC[C@H](C)CCC[C@H](C)CCCC(C)C)O2,inactive,–
CCCCCCCCOC(=O)c1ccc(O)cc1,–,39.7 µM (active)
C=C(C)C(N)=O,inactive,–
C=CC(C)CCCC(C)(C)O (stereo not drawn),inactive,–
CCC(=O)OC(C)(C)C1CC=C(C)CC1 (stereo not drawn),inactive,–
[O-]/[N+](=N\O)c1ccccc1,–,59 µM (active)
[Na+],inactive,–

# System: not listed separately
# Assay: CCTE_Deisenroth_AIME_384WELL_CTox_Inactive: Cytotoxicity Assessment (CTOX) in CCTE's 384-well Estrogen Receptor Transactivation Assay without AIME metabolic competence (metabolism negative), Deisenroth Lab (AID 2284039; active means hit-call score of the fitted dose curve at least 0.9, where 1 is the maximum;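 further: cell viability via live-cell protease substrate cleaved to fluorescent probe; cells exposed 24 h to medium preincubated 2 h with alginate-water beads without S9; loss of fluorescence signal means loss of viability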)
# Method in brief: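 VM7Luc4E2 cells, metabolism-negative arm: test chemicals (0.002–200 uM, 10 points) pre-incubated 2 h with alginate-water microspheres, then medium transferred to cells for 24 h. Viability read as protease-substrate cleavage to fluorescent probe; loss-of-signal, bidirectional fitting.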
SMILES,outcome,AC50
Cc1cccc(O)c1,inactive,–
CN(C)C(=O)Nc1ccccc1,inactive,–
CCCCCCCCCCCCOCCOS(=O)(=O)O,–,107 µM (active)
C=C(C)C(N)=O,inactive,–
C=CC(C)CCCC(C)(C)O (stereo not drawn),inactive,–
CCCC[N+](C)(CCCC)CCCC,inactive,–

# System: not listed separately
# Assay: CCTE_Shafer_MEA_dev_active_electrodes_number: CCTE's Neural Network Formation Assay for Number of Active Electrodes, Shafer Lab (AID 2284040; active means hit-call score of the fitted dose curve at least 0.9, where 1 is the maximum)
# Method: CCTE_Shafer_MEA_dev assay is conducted using Axion Biosystems 48 well microelectrode array (MEA) plates and Maestro recording system. Each well of the MEA plate contains a grid of 16 microelectrodes embedded in the culture surface. Electrically active cells, such as neurons, can be cultured over the electrodes, and electrical activity in these cells can be recorded extracellularly. The spontaneous firing of neurons is captured from each electrode on a microsecond timescale providing both temporally and spatially precise data. […] The CCTE_Shafer_MEA_dev assay uses primary cultures of rat cortical neurons. Recordings are made on days post-plating 5, 7, 9 and 12. As these cultures mature over time, neural networks develop functional activity and form cohesive networks in which electrical activity can be highly coordinated. CCTE_Shafer_MEA_dev_active_electrodes_number is 1 of 19 assay components of the CCTE_Shafer_MEA_dev assay. It measures the number of electrodes in a well with a mean firing rate of at least 5 spikes (action potential firings) per minute during a recording in a microelectrode array (MEA) using Axion Biosystems Maestro 768 channel amplifier with the AxIS adaptive spike detector. To collapse across multiple recordings made on days post-plating 5, 7, 9 and 12, the trapezoidal area-under-the-curve of the component is calculated.Data from the assay component CCTE_Shafer_MEA_dev_active_electrodes_number was analyzed into 1 assay endpoint. This assay endpoint, CCTE_Shafer_MEA_dev_active_electrodes_number, was analyzed in the negative analysis fitting direction relative to DMSO as the negative control and baseline of activity. Using a type of functional reporter, gain or loss-of-signal activity can be used to understand electrical activity.
# On the day prior to culture, each well was coated thoroughly with 150 uL of 0.05% polyethyleneimine (PEI, Sigma Cat P3143) in 50 mM HEPES (Sigma Cat H7523) at a pH of 8. The plate was incubated at 37C for one hour. PEI was rinsed out with 500 uL of sterile water three times. Plates were stored at 4C until the day of culture. This culture was plated at a seeding density of 1.5 x 10^5 cells/well on a 48-well MEA plate, prepared as described above. Cells were administered via a 25 uL media/laminin ([…]; Sigma Cat L2020-1MG) drop directly onto the microelectrode array, as adding the cells with the laminin results in better attachment than pre-coating with laminin. After 2 hours, an additional 475 uL of cortical media was added and the cells returned to the incubator. Exposure starts at day 0 of plating and is continued over twelve days of network development until the experiment is terminated. Cells are fed with fresh medium on DIV 5 and 9, following the recordings on those days. The entire volume of media in the well is exchanged and any vehicle or compound treatment is renewed. Complete details are found in OP-NHEERL/ISTD/SBB/TJS/2015-03-r0 (available on request, email shafer.tim@epa.gov). Measurement of the electrical activity is non-invasive, and recordings can be made from the same plate over multiple different days of the culture. In cortical neurons, this allows for the measurement of extracellular action potentials over the period during which networks form in the MEA plate.
row,SMILES,outcome
1,CC(C)Cc1ccc(C(C)C(=O)O)cc1 (stereo not drawn),inactive
2,N#CCCNCCC#N,inactive
3,CCCCC(CC)COC(=O)COc1ccc(Cl)cc1C (stereo not drawn),inactive

# Biological target: Estrogen receptor (Homo sapiens) (UniProt P03372)
# Assay: CCTE_Deisenroth_AIME_384WELL_LUC_Shift: CCTE's 384-well Estrogen Receptor Transactivation Assay with AIME metabolic competence data shift (ERTA luciferase; difference in metabolism positive and negative), Deisenroth Lab (AID 2284041);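 further: shift is response with S9 minus without S9 so positive means metabolism raised ER signal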
# Method in brief: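 Chemicals (0.002–200 uM, 10 points) pre-incubated 2 h with alginate-encapsulated induced male Sprague Dawley rat liver S9 or S9-free, then medium applied 24 h to VM7Luc4E2 cells; luciferase. Endpoint is per-concentration difference, S9-positive minus negative.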
SMILES,outcome,AC50
COc1ccc2[nH]cc(CCNC(C)=O)c2c1,inactive,–
O=C(OCc1ccccc1)c1ccccc1O,–,37.2 µM (active)
Cc1cccc(O)c1,inactive,–
CC(C)(C)C1CCC(O)CC1 (stereo not drawn),inactive,–
CC(=O)c1ccc2ccccc2c1,inactive,–
O=C1OC2(c3ccc(O)cc3Oc3cc(O)ccc32)c2ccccc21,inactive,–
CCC(C)COC(=O)CC(C)C (stereo not drawn),inactive,–
CCCCOCCOCCOCCO,inactive,–
CN(C)C(=O)Nc1ccccc1,inactive,–
CCCC1CCC(=O)CC1,inactive,–
CCCCCCCCCCCCOCCOS(=O)(=O)O,inactive,–
CC(=O)C1=C(C)[C@@H]2C[C@@]3(C1)[C@H](C)CC[C@H]3C2(C)C,–,0.000848 µM (active)
CCCO,inactive,–
CC(=O)Oc1c(C)c(C)c2c(c1C)CC[C@@](C)(CCC[C@H](C)CCC[C@H](C)CCCC(C)C)O2,inactive,–
CCCCCCCCOC(=O)c1ccc(O)cc1,–,36.3 µM (active)
C=C(C)C(N)=O,inactive,–
C=CC(C)CCCC(C)(C)O (stereo not drawn),inactive,–
CCC(=O)OC(C)(C)C1CC=C(C)CC1 (stereo not drawn),inactive,–
CCCC[N+](C)(CCCC)CCCC,inactive,–
[O-]/[N+](=N\O)c1ccccc1,–,81 µM (active)
[Na+],inactive,–

# System: not listed separately
# Assay: CCTE_Shafer_MEA_dev_burst_rate: CCTE's Neural Network Formation Assay for Burst Rate, Shafer Lab (AID 2284042)
# Method in brief: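 Primary rat cortical neurons on PEI-coated 48-well MEA plates (laminin added with cells at plating) (16 electrodes/well), exposed from plating to day 12, dosing renewed at DIV 5 and 9. Burst rate averaged over active electrodes, recorded DIV 5, 7, 9, 12, summarized as AUC; loss versus DMSO.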
row,SMILES,outcome
1,CC(C)Cc1ccc(C(C)C(=O)O)cc1 (stereo not drawn),inactive
2,N#CCCNCCC#N,inactive
3,CCCCC(CC)COC(=O)COc1ccc(Cl)cc1C (stereo not drawn),inactive
